# Source: PubChem BioAssay (EPA / NIEHS)
# Results filed as inconclusive are left out. Active and inactive are the calls of the source. How the source made its calls: active means hit-call score of the fitted dose curve at least 0.9, where 1 is the maximum; inconclusive means response in the unintended direction; inactive means score below 0.9.
# Assays:
# [1] = ACEA_ER_AUC_viability: ACEA Biosciences xCELLigence Real-Time Cell Analysis on Estrogen Receptor Agonism for Viability (AID 2283782);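 further: hit means loss of impedance signal meaning reduced cell growth or viability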
# How it was run: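 Read-out: real-time electrical impedance (RT-CES) area under curve, loss of signal taken as reduced viability, normalized to DMSO baseline. T-47D cells, charcoal-stripped serum medium, compounds up to 100 uM final, continuous exposure, 80 h.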
# AR (gene 367) [2] = molecular target: AR (gene 367) (UniProt P10275); experiment: ACEA_AR_agonist_80hr: ACEA Biosciences xCELLigence Real-Time Cell Analysis on Androgen Receptor Agonism for Proliferation (AID 2283783);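 further: hits increase impedance growth signal above DMSO baseline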
# Sequence of AR (gene 367) (P10275 whole entry, looked up): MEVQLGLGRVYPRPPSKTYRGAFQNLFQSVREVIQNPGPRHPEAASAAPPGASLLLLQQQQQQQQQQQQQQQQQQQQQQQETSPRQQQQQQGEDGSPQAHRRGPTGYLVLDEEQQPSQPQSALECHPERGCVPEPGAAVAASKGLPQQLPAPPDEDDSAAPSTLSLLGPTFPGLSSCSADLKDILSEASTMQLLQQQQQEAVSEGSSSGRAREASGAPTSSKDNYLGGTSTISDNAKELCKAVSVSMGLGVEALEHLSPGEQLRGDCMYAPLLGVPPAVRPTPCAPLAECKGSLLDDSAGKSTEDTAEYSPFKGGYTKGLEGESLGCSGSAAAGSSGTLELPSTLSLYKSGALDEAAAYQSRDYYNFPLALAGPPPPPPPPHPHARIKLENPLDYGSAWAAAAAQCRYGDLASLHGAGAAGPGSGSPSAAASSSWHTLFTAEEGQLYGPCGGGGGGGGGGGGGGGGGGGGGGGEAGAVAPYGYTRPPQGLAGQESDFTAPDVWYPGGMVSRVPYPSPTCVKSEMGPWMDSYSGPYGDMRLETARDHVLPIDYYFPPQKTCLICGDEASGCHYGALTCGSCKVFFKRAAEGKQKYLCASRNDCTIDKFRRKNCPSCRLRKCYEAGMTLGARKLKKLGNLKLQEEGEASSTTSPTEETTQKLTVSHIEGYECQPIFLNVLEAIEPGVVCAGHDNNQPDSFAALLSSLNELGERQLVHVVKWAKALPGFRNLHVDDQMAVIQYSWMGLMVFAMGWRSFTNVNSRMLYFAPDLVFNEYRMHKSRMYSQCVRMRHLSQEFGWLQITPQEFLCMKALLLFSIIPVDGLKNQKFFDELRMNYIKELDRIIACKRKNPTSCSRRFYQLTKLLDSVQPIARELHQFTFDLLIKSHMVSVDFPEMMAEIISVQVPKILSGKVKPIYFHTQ
# How it was run: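 Impedance (RT-CES) growth signal at 80 h post-dose; 22Rv1 cells, 8-pt 1:4 series, top 100 uM final, DMSO ≤0.5%; duplicate plates; gain-of-signal fit relative to DMSO baseline.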
# [3] = STM_H9_NormalizedViability: Cytotoxicity Assessment at 120 hours in the Stemina devTOX quickPredict H9 human embryonic stem cell (hESC)-based Assay (AID 2283784)
# How it was run: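 Here, H9 cells received test compound with daily medium renewal. Each plate included methotrexate references (1uM, 5 nM), 0.1% DMSO and media blanks; CellTiter-Fluor RFU was normalized to DMSO.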
# AR (gene 367) [4] = molecular target: AR (gene 367) (UniProt P10275); experiment: ACEA_AR_antagonist_80hr: ACEA Biosciences xCELLigence Real-Time Cell Analysis on Androgen Receptor Antagonism for Proliferation (AID 2283787);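 further: 22Rv1 human prostate cancer cells with growth followed by electrical impedance; hits lower the impedance growth signal relative to DMSO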
# How it was run: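 Measures real-time proliferation of 22Rv1 prostate cancer cells by electrode impedance at 80 hours after dosing. Test articles ran at eight concentrations (1:4 steps, top 100 uM final) in biological duplicate.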
# [5] = molecular target: Estrogen receptor beta (Homo sapiens) (UniProt Q92731); experiment: ATG_hERb_XSP1: Attagene TRANS-FACTORIAL Multi-Species (XSP1) HepG2 Assay for human Estrogen Receptor (ESR2) (AID 2283788)
# Sequence of Estrogen receptor beta (Homo sapiens) (Q92731 whole entry, looked up, the tested form may be a part): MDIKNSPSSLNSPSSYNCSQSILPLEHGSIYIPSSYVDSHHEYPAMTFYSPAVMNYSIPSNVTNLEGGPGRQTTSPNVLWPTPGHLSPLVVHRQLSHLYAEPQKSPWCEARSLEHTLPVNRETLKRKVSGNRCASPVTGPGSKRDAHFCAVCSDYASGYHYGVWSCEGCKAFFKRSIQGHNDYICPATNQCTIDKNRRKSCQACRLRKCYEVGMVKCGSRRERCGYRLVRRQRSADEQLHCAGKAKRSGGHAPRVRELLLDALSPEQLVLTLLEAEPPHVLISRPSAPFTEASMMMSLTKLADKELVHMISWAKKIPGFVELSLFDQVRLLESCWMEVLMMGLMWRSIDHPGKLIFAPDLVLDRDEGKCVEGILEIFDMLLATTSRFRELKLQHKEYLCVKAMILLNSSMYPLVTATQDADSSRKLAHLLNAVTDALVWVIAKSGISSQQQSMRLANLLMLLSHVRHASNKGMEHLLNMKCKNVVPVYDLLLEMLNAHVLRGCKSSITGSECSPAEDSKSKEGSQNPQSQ
# How it was run: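 Transient MRTU transfection of HepG2; ERβ–GAL4 TRANS format; 24 h dosing; 3 nM 6α-fluorotestosterone co-added; RNA → RT-PCR → 6-FAM primer extension → CE; activity vs DMSO.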
# [6] = molecular target: GAL4 Transcription Factor (Internal Marker), GAL4 (gene 855828) (UniProt P04386); experiment: ATG_GAL4_XSP1: Attagene TRANS-FACTORIAL Multi-Species (XSP1) HepG2 Assay for GAL4 Transcription Factor (Internal Marker) (AID 2283789)
# Sequence of GAL4 Transcription Factor (Internal Marker), GAL4 (gene 855828) (P04386 whole entry, looked up, the tested form may be a part): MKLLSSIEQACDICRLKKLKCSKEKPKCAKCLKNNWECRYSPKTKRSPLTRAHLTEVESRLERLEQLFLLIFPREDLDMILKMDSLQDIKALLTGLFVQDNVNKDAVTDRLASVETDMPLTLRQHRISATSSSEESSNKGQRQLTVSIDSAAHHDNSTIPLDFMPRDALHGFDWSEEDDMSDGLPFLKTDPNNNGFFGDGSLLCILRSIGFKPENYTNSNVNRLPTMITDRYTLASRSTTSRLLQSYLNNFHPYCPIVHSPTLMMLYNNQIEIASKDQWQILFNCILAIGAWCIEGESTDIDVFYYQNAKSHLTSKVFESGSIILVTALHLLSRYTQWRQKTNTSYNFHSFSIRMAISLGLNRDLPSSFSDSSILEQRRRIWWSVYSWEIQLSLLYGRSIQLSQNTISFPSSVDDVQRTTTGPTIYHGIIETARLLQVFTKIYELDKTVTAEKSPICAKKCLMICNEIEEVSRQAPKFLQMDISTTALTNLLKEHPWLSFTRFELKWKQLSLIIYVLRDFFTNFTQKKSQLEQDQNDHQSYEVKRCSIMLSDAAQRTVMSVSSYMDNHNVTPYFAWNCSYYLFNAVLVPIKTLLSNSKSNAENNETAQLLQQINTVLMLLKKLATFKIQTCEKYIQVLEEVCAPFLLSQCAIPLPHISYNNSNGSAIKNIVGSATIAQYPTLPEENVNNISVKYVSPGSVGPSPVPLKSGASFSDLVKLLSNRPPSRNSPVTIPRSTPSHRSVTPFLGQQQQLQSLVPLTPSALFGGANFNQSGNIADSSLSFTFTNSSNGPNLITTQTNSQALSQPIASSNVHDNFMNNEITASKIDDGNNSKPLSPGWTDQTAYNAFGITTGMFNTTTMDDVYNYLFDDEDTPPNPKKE
# How it was run: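 This background-control endpoint measures GAL4-driven reporter mRNA via RT-PCR and capillary electrophoresis of labelled fragments. Transiently transfected HepG2 cells were treated 24 h, with 3 nM 6-alpha-fluorotestosterone included, and gain-of-signal was fitted against DMSO.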
# [7] = ATG_M_06_XSP1: Attagene TRANS-FACTORIAL Multi-Species (XSP1) HepG2 Assay for M06 Transcription Factor (Internal Marker) (AID 2283790)
# How it was run: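 This background-control readout tracks M06 reporter mRNA, measured by RT-PCR and capillary electrophoresis. HepG2 cells transiently carrying the GAL4-UAS reporter panel were dosed for 24 h with 3 nM 6-alpha-fluorotestosterone added for partial AR stimulation; increases were scored relative to DMSO.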
# [8] = ATG_M_61_XSP1: Attagene TRANS-FACTORIAL Multi-Species (XSP1) HepG2 Assay for M61 Transcription Factor (Internal Marker) (AID 2283797)
# Protocol: ATG_XSP1_multi-species_TRANS is a cell-based, multiplexed assay created by modifying the existing Attagene TRANS-FACTORIAL system to include a panel of nuclear receptors from some or all the following species: human (Homo sapiens), mouse (Mus musculus), frog (Xenopus laevis), zebrafish (Danio rerio), chicken (Gallus gallus), and turtle (Chrysemys picta). The ECOTOX-FACTORIAL format uses HepG2, a human liver cell line, with measurements taken at 24 hours after chemical dosing in a 24-well plate. Xsp1 included 3 nM 6-alpha-fluorotestosterone to partially stimulate the androgen receptor.ATG_M_61_XSP1 is one of 29 assay components measured or calculated from the ATG_XSP1_multi-species_TRANS assay. It is designed to make measurements of mRNA induction, a form of inducible reporter, as detected with fluorescence intensity signals by Reverse transcription polymerase chain reaction (RT-PCR) and Capillary electrophoresis technology.This assay endpoint, ATG_M_61_XSP1, was analyzed in the positive analysis fitting direction relative to DMSO as the negative control and baseline of activity. […] Furthermore, this assay endpoint can be referred to as a secondary readout, because this assay has produced multiple assay endpoints where this one serves a background control function. […]
# [9] = molecular target: Peroxisome proliferator-activated receptor gamma (Homo sapiens) (UniProt P37231); experiment: ATG_hPPARg_XSP1: Attagene TRANS-FACTORIAL Multi-Species (XSP1) HepG2 Assay for human Peroxisome Proliferator-activated Receptor gamma (PPARg) (AID 2283800)
# Sequence of Peroxisome proliferator-activated receptor gamma (Homo sapiens) (P37231 whole entry, looked up, the tested form may be a part): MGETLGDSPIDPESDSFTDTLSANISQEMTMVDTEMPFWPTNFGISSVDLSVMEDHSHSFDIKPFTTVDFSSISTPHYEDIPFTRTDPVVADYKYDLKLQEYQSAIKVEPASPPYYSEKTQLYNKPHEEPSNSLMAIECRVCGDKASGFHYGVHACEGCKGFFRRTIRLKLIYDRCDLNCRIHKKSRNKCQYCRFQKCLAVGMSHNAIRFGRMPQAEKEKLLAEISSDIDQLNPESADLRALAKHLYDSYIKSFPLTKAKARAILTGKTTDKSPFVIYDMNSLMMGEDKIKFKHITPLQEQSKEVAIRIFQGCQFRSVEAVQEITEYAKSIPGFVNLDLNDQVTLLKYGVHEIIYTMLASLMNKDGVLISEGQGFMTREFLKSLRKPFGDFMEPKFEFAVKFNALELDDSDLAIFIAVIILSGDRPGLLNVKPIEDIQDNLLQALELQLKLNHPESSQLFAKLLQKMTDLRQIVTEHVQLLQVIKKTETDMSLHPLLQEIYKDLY
# How it was run: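 Reporter mRNA induction, measured by RT-PCR with capillary electrophoresis 24 h after dosing, scored as gain over DMSO. Transfected HepG2 cells express exogenous NR-Gal4 chimeras driving GAL4-UAS reporters; medium includes 3 nM 6-alpha-fluorotestosterone.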
# [10] = molecular target: Nuclear receptor subfamily 1 group I member 2 (Mus musculus) (UniProt O54915); experiment: ATG_mPXR_XSP1: Attagene TRANS-FACTORIAL Multi-Species (XSP1) HepG2 Assay for mouse Pregnane X Receptor (PXR) (AID 2283803)
# Sequence of Nuclear receptor subfamily 1 group I member 2 (Mus musculus) (O54915 whole entry, looked up, the tested form may be a part): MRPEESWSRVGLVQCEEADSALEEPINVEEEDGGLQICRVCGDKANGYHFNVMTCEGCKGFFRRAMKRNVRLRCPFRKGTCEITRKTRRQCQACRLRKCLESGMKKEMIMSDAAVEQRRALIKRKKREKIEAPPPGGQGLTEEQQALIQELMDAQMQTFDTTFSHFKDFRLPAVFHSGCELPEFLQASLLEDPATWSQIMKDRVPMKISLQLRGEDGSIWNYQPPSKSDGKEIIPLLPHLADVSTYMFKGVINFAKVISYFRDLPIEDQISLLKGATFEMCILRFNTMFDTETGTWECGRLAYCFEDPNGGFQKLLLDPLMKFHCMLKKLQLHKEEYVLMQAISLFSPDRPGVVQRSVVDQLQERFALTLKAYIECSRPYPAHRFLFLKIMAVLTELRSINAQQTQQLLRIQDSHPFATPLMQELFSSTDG
# How it was run: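 Transiently transfected HepG2 cells expressing a receptor-Gal4 chimera drive a GAL4-UAS reporter; 3 nM 6-alpha-fluorotestosterone included. Reporter mRNA read 24 h post-dose by RT-PCR and capillary electrophoresis; gain of signal relative to DMSO.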
structure (smiles),measurement,setting,value
CCCCCCC(C)(C)C(=O)O,outcome,[1],inactive
same,outcome,AR (gene 367) [2],inactive
O=C(CCCN1CCC(O)(c2ccc(Cl)cc2)CC1)c1ccc(F)cc1,outcome,[1],inactive
same,outcome,[3],inactive
Cc1[nH]nc2c1N=C(c1ccccc1Cl)c1cc([N+](=O)[O-])ccc1N2,AC50,[3],1.99 µM (active)
CC(=O)Nc1ccc(O)cc1,outcome,AR (gene 367) [4],inactive
C[C@]12CC[C@@H]3c4ccc(O)cc4CC[C@H]3[C@@H]1C[C@@H](O)[C@@H]2O,AC50,[5],0.0105 µM (active)
same,outcome,[6],inactive
same,outcome,[7],inactive
same,outcome,[8],inactive
same,outcome,[9],inactive
same,outcome,[10],inactive
CC(O)COc1ccccc1 (centres undefined),outcome,[1],inactive
same,outcome,AR (gene 367) [4],inactive
